Bioassay records as filed in PubChem.
NPC1 prom act: qHTS Assay for NPC1 Promoter Activators; Huh7 NPC1 promoter luciferase reporter, 24 h; Potency, µM (top dose mostly 9.22 µM), most hits filed as activators; 2.4% of 320,000 active; AID 485313, 2010; further: nearly all actives have a fitted effect of over 60% in size
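Readout is luciferase luminescence, reflecting NPC1 promoter activation in stably transfected Huh7 cells after 24 h compound exposure at 37 °C in reduced-serum medium with 10% FBS.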
KinaseGlo FLuc: Counterscreen for Luciferase (Kinase-Glo TM) Inhibition; 0.28% of 200,000 active; Potency, µM (top dose mostly 38.3 µM), hits mostly inhibitors; AID 1379, 2008; Kinase-Glo luciferase, ATP luminescence, 8 min; further: nearly all actives have a fitted effect of over 60% in size
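Compound is pinned into ATP-containing buffer (10 uM ATP, imidazole pH 7.2, 7 mM MgCl2). Kinase-Glo luciferase reagent is then added. Light output is recorded following an 8-min room-temperature incubation.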
FLuc counter: qHTS profiling assay for firefly luciferase inhibitor/activator using purifed enzyme and Km concentrations of substrates (counterscreen for miR-21 project) | Luciferin 4-monooxygenase (Photinus pyralis), P08659 | 6.9% of 360,000 active | AID 588342, 2011 | purified FLuc, Km substrates, luminescence inhibition | Potency, µM (doses to about 57.5 µM), actives largely listed as inhibitors; further: nearly all actives have a fitted effect of over 55% in size
Target sequence (P08659 whole entry, looked up): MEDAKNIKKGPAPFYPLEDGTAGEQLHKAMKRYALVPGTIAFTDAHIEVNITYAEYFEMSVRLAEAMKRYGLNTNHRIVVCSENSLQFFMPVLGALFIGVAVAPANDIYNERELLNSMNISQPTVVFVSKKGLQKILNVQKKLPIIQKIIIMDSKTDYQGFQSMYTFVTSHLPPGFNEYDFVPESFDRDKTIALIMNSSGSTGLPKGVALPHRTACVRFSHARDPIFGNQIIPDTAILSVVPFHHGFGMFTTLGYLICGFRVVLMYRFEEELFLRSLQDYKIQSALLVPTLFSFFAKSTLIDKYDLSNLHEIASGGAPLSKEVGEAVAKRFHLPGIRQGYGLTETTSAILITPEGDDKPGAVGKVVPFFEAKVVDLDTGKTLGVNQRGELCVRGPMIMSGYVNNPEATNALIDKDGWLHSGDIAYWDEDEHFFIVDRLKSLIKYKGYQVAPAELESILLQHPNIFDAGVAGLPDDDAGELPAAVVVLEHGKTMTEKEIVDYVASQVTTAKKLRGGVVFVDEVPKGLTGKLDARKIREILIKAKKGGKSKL
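Biochemical qHTS of compounds, final roughly 60 µM downward over six points, against 10 nM purified firefly luciferase using Km concentrations of substrates (10 uM D-luciferin, 10 uM ATP) in Tris acetate pH 7.5 buffer; luminescence output.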
ELG1 genotox: qHTS screen for small molecules that induce genotoxicity in human embryonic kidney (HEK293T) cells expressing luciferase-tagged ELG1; HEK293T ELG1-luciferase reporter, luminescence, 16 h; Potency, µM (highest dose often 46 µM), actives largely listed as activators; 1.3% of 330,000 active; AID 504466, 2011; further: nearly all actives have a fitted effect of over 60% in size
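Genotoxicity was scored as increased ELG1-luciferase reporter signal, measured by ONE-Glo luminescence (30 min, room temperature). Compound or vehicle exposure of the HEK293T reporter cells lasted 16 hr at 37°C.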
SMN2 splice up: qHTS Assay for Enhancers of SMN2 Splice Variant Expression | HEK293 SMN2-luciferase splicing reporter, luminescence, 30-36 h | 2.8% of 210,000 active | Potency, µM (doses to about 46.1 µM), most hits filed as activators; further: nearly all actives have a fitted effect of over 55% in size
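HEK293 cells carry an SMN2 minigene-luciferase reporter in which exon 7 inclusion puts luciferase in frame. Cells were seeded at 2000 cells/well, attached for 10-12 hours, then exposed to compounds for 30-36 hours at 37C before ONE-Glo luminescence.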
Rab9 prom act: qHTS Assay for Rab9 Promoter Activators; Huh7 Rab9 promoter-luciferase reporter, luminescence, 24 h; Potency, µM (series often up to 9.22 µM), hits mostly activators; 2.8% of 320,000 active; AID 485297, 2010; further: nearly all actives have a fitted effect of over 60% in size
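Luciferase signal after 10 min detection reagent at ambient indicates Rab9 promoter upregulation; stably transfected Huh7 cells were treated 24 h with compound in DMSO at 37 °C, 5% CO2.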
Numbers stand for hits; - = inactive; ? = inconclusive; . = no result shown; [ ] = another dose, or the depositor's remark. Sampled rows, rich in hits. Any-hit rate of the full collection: about 7.5%. The call rests on the fitted dose curve; in most records, active means well fitted curve in the direction sought with a large enough effect; inconclusive means small, poorly fitted or top-dose-only effect, or another doubt; inactive means no such curve, though single readings can be large; an effect the other way counts as inactive or inconclusive.

SMILES	NPC1 prom act	KinaseGlo FLuc	FLuc counter	ELG1 genotox	SMN2 splice up	Rab9 prom act
N#Cc1cnc(NN)nc1	-	-	-	-	-	-
O=C(Oc1ccc2c(c1)OCO2)c1cccs1	-	-	11µM	-	?	-
O=C(O)C/C(=C\c1cccc(NC(=O)c2ccccc2Cl)c1)c1nc2ccccc2s1	-	.	?	-	.	-
CC(=O)Nc1ccc(SCCCC(=O)c2ccccc2)cc1	?	.	23.9µM	?	.	?
COc1ccc(CCNC(=O)c2ccc3c(c2)N(Cc2ccccc2C)C(=O)c2ccccc2S3)cc1OC	.	.	-	.	.	.
COc1cccc(-c2cc(=O)c3ccc(OC)cc3o2)c1	.	-	.	.	12.6µM	.
CCC(N=c1cc(-c2ccc(OC)cc2)oc2ccc(C)cc12)C(=O)O (stereo unspecified)	?	-	3.01µM	?	?	-
O=C(O)c1nc2ccccc2nc1C(=O)O	-	-	21µM	?	?	-
CCc1cc(CNC(=O)CCc2nnc(CCCc3ccccc3)o2)on1	?	-	19µM	18µM	16µM	3.5µM
CCc1cc(C(=O)NNC(=S)Nc2cccc(C)c2)cs1	3.55µM	-	3.38µM	-	14.1µM	3.16µM
CN1CCN(c2ccccc2NC(=O)c2cc3ccccc3o2)CC1	-	-	?	-	-	-
COc1cc(Br)c(/C=C/c2ccc3cccc(O)c3n2)cc1OC	-	.	?	?	.	-[1.84 µM]
COc1ccc(-c2nc3ccccc3[nH]2)cc1	0.501µM	8.91µM	0.675µM	0.517µM	2.51µM	0.631µM
CSc1ccccc1OCc1cc(C(=O)NC(C)CCn2cccn2)no1 (stereo unspecified)	-	.	?	-	.	-
CC(C)(C)c1ccc(OCC(=O)N(Cc2ccco2)Cc2ccccc2F)cc1	.	.	-	.	-	.
Cc1ccc(C(=O)Nc2ccc(SC(F)F)cc2)s1	2.8µM	-	6.7µM	?	7.1µM	1.3µM
O=C(NCCCNC(=O)c1cccs1)c1cccs1	-	-	-	-	-	-
COc1cccc(/C=C/C(=O)c2ccc(NS(=O)(=O)c3ccc(C)cc3)cc2)c1	-	-	13µM	-	-	-
O=C(Oc1ccc(Cl)cc1)N1CCCCC1	-	-	23.9µM	16.4µM	-	-
COC(OC)c1ccnc(-c2ccc(OC(=O)c3cccs3)cc2)n1	-	-	21µM	-	-	-
CCCS(=O)(=O)c1nc(S(=O)(=O)c2ccc(C)cc2)c(NCCCOC(C)C)s1	.	.	-	.	-	.
COc1cc(-c2cc3n(C)c(C)c(CCC(=O)NC4CCC(C)CC4)c(=O)n3n2)cc(OC)c1OC (stereo unspecified)	.	.	-	.	.	.
O=C(Nc1ccc(N2CCOCC2)cc1)c1cnsn1	?	-	0.95µM	0.16µM	2.8µM	?
Cc1cc(OC(=O)c2cccs2)ccc1C(C)C	-	-	3µM	-	-	-
CC(=O)N1CCc2cc(Br)cc(S(=O)(=O)NCCc3cccc(C)c3)c21	.	.	-	.	.	.
SMILES	NPC1 prom act	KinaseGlo FLuc	FLuc counter	ELG1 genotox	SMN2 splice up	Rab9 prom act
O=C(CSc1nncs1)N1CCN(C(=O)c2ccco2)CC1	-	.	-	-	.	-
CCOc1ccc(CNC(=O)C2CCN(C3=NS(=O)(=O)C(c4ccc(C)cc4)=C3CC)CC2)cc1	.	.	-	.	-	.
COC(=O)CC1Oc2ccc(C)cc2-n2cc(-c3ccc(F)cc3)nc21 (stereo unspecified)	.	.	-	.	-	.
Cc1ccccc1Oc1cccc(C(=O)/C(C#N)=C/N(C)C)c1	-	-	?	?	-	-
Cc1ccc(NC(=O)CCc2c(C)nn(-c3ccc(N4CCCCC4)nn3)c2C)cc1F	2µM	.	3.38µM	?	.	3.98µM
O=C(CNC(=O)c1ccc(-c2ccccc2)cc1)OCc1ccc(Br)cc1	-	-	21µM	-	3.5µM	-
Cc1ccc(/C=N/NC(=O)c2ccco2)s1	3.2µM	-	15µM	?	?	3.2µM
COc1cc(C)c(CC/C(C)=C/C=C/C(C)=O)c(C)c1C	.	-	.	.	-	.
COc1ccc(Br)cc1CNC(=O)C1CCN(c2nnc(-n3cccc3CNc3ccc(C)cc3)s2)CC1	.	.	-	.	-	.
Cc1c(C(=O)NCc2cccc(F)c2)oc2c1-c1[nH]ncc1CC2	.	.	-	.	.	.
Cn1c(=O)c(C(=O)NCc2ccccc2)c(O)c2ccccc21	?	.	16.9µM	-	.	?
Oc1cccc2ccc(/C=C/c3ccccc3Br)nc12	3.55µM	.	3.38µM	?	.	?
COC(=O)N/N=C/c1ccc(-c2cccc(Cl)c2)o1	-	-	?	-	-	-
CCOC(=O)Cn1c(=O)n(CC2CCCO2)c2nc(-c3ccc(CC)cc3)nc(C(N)=O)c21 (stereo unspecified)	.	.	-	.	.	.
COc1ccc(NC(=O)c2ccc(NC(=O)CSc3nccc(=O)[nH]3)cc2)cc1	-	.	15.1µM	-	.	-
Cc1nn(Cc2c(Cl)cccc2Cl)c(Cl)c1/C=N/NC(=O)c1cccnc1	-	-	9.5µM	-	-	?
CCn1c(SCC(=O)Nc2ccccc2N2CCOCC2)nnc1-c1ccccc1	-	-	-[2.3 µM]	-	-	-
CCOc1ccc(Oc2ccc(C(F)(F)F)cc2N)cc1	-	-	?	-	-[1.84 µM]	-
N#C/C(=C\c1ccc(O)c(O)c1)C(=O)Nc1cccc2ncccc12	-	.	?	-	.	-
O=C(NCC(c1ccco1)S(=O)(=O)c1cccs1)c1ccc(Cl)cc1 (stereo unspecified)	.	.	-	.	.	.
Cc1cc(N/N=C/c2cccc(F)c2)nc(NCc2ccccc2)n1	-	.	12µM	-	.	-
O=C1CC(Cc2ccccc2)C(=O)N1c1ncccn1 (stereo unspecified)	2.24µM	-	15.1µM	14.6µM	.	?
O=C(Nc1nccs1)c1cc(Cl)ccc1[N+](=O)[O-]	-	-	-	-	-	-
COc1ccccc1NC(=O)c1cc(-c2ccc(OC)c(OC)c2)nc2ccccc12	-	.	9.5µM	-	.	-
CCOC(=O)c1ccc(NC(=O)c2cc(=O)c3ccc(C)c(C)c3o2)cc1	.	.	-	.	-	.
SMILES	NPC1 prom act	KinaseGlo FLuc	FLuc counter	ELG1 genotox	SMN2 splice up	Rab9 prom act
CCOc1ccc(OCC(=O)NCCS(=O)(=O)N2CCN(c3ccccc3F)CC2)cc1	.	.	-	.	.	.
COc1ccc(C(=O)c2ccccc2)c(O)c1	-	-	?	?	-	-
CCCCn1c(N)c(N(CCOC)C(=O)CSc2n[nH]c(-c3ccc(OC)cc3)n2)c(=O)[nH]c1=O	-	.	24µM	-	.	-
CC(C)CCNC(=O)CSCc1cnn(-c2ccccc2)c1-n1cccc1	.	.	-	.	.	.
CCc1c(C)sc(NC(=O)c2cc(C)no2)c1C#N	-	-	13µM	-	-	-
O=c1[nH]c(COc2ccc(Br)cc2Cl)nc2ccccc12	3.16µM	.	1.9µM	7.3µM	.	3.55µM
